NCOA2 inhibitor: inhibits human steroid receptor coactivator 2 | Q15596 | HEK293 GAL4-SRC2 luciferase reporter, luminescence | inhibition, % at 9 µM | 0.17% of 370,000 active;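 active = inhibition above the mean inhibition of all tested compounds plus 3 SD, set per campaign, cut at about 52% in these data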
GalR3 antag: antagonists of human GalR3; O60755; HEK293 GalR3-CNG cAMP membrane potential fluorescence; galR3 body fused to GalR1 C-terminus; inhibition, % at 3 µM; 0.44% of 360,000 active; AID 651719;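 active = inhibition above the screen-wide average plus 3 SD, cut at about 13% in these data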;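 also: forskolin and galanin both at EC90 stimulate the cells; cAMP rise reported by CNG channel membrane potential dye signal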
NCOA1 inh: inhibitors of human steroid receptor coactivator 1 (SRC1). Q15788. 0.12% of 360,000 active. inhibition, % at 3.6 µM. HEK293 GAL4-SRC1 luciferase reporter, luminescence;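 active = inhibition above the campaign mean plus 3 SD, with each screening campaign given its own cutoff, cut at about 60% in these data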
NCOA3 inh: inhibitors of human steroid receptor coactivator 3 (SRC3). HEK293 GAL4-SRC3 luciferase reporter, luminescence. inhibition, % at 3.6 µM. 0.17% of 360,000 active. AID 588352;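 active = inhibition above a per-campaign cutoff, the mean of all compounds plus 3 SD, cut at about 60% in these data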;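 also: higher means less SRC3-driven luciferase light from the GAL4 reporter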
NR5A2 inv ag: inverse agonists of human LRH-1 (NR5A2). AID 602396. O00482. inhibition, % at 3.6 µM. 0.13% of 360,000 active. HEK293T StAR-luciferase reporter, LRH-1 transfected, 24 h;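 active = inhibition above the mean inhibition of all tested compounds plus 3 SD, cut at about 73% in these data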
COUP-TFII inh: blocks human COUP-TFII nuclear receptor. HEK293T NGFI-A luciferase reporter, luminescence. inhibition, % at 8.6 µM. P24468. 0.7% of 370,000 active;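 active = inhibition above a per-plate cutoff, mean inhibition of test wells between control levels plus 3 SD, cut at about 38% in these data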;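 also: cells cotransfected with COUP-TFII expression vector driving the NGFI-A reporter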
Target sequence (P24468 whole entry, looked up): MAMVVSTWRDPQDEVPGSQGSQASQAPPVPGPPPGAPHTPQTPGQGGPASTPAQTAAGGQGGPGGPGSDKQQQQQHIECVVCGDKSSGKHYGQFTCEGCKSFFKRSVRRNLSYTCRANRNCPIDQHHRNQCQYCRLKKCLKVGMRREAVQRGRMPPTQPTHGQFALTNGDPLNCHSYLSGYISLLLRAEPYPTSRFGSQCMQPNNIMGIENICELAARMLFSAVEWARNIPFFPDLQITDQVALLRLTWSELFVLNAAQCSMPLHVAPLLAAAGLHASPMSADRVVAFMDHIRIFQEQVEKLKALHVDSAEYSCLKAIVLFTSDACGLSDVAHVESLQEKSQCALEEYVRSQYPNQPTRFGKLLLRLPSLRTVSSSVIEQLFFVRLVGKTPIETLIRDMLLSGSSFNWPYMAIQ
GalR3 antag conf: confirmation of human galanin receptor 3 antagonists; shares compounds with GalR3 antag; HEK293 GalR3 CNG cAMP biosensor, membrane potential fluorescence; galR3 fused to GalR1 carboxy tail; challenged with forskolin and galanin at EC90; inhibition, % at 3 µM; 59% of 1,600 active; AID 652245;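 active = inhibition above the primary screen's cutoff, the mean inhibition of all screened compounds plus 3 SD, cut at about 13% in these data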
CNG parental: acts as nonspecific agonist in parental HEK-CNG cells; 10% of 1,600 active; activation, % at 3 µM; shares compounds with GalR3 antag; HEK293-CNG parental cells, cAMP membrane potential fluorescence; normalised: DMSO wells 0%, forskolin wells 100%; in the data active = activation above about 1.3%
Large screens that a line does not name were inactive (follow-up assays come after a bar, where shown). This is a sample that favours compounds with a hit; in the whole collection about 1.1% have one here.

COc1cccc(C2N(c3ccccc3)CCN2c2ccccc2)c1OC	GalR3 antag 14 | GalR3 antag conf inactive | CNG parental inactive
O=C(c1ccc(F)cc1)N1CCN2C(=O)c3ccccc3C12c1ccc(Cl)cc1 (stereo not drawn)	none
O=C1C(C=NC2CC2)=C(O)c2ccccc21	GalR3 antag 13.5 | GalR3 antag conf inactive | CNG parental inactive
COc1ccc(CC2(CO)CCN(Cc3ccc(OC(F)(F)F)cc3)CC2)cc1	GalR3 antag 16.5 | GalR3 antag conf inactive | CNG parental 1.8
O=c1[nH]c2cc(NCCO)c([N+](=O)[O-])cc2[nH]1	GalR3 antag 21 | GalR3 antag conf 33 | CNG parental 2.8
COc1ccccc1C(=O)Nc1ccc(C2=NNC(=O)CC2C)cc1 (stereo not drawn)	GalR3 antag 73.2 | GalR3 antag conf 73.3 | CNG parental inactive
COc1ccc(NS(=O)(=O)c2ccc(N3CCCCC3)c(NC(=O)C(C)NC(N)=O)c2)cc1 (stereo not drawn)	none
COc1cc(CCCN2C(=O)C(=O)NC[C@@H]2Cc2ccc(O)cc2)cc(OC)c1OC	GalR3 antag 15.9 | GalR3 antag conf inactive | CNG parental inactive
CCC(CC)C(=O)Nc1ccc([N+](=O)[O-])cn1	GalR3 antag 16 | GalR3 antag conf 24 | CNG parental inactive
Nc1oc2ccccc2c1C(=O)Cc1ccccc1O[C@@H]1O[C@H](CO)[C@@H](O)[C@H](O)[C@H]1O	GalR3 antag 16 | GalR3 antag conf inactive | CNG parental inactive
CCN(CC)S(=O)(=O)c1cc(OCC(N)=O)c(C)cc1Cl	none
NC(=O)c1cccnc1Nc1ccccc1Cl	GalR3 antag 19 | GalR3 antag conf inactive | CNG parental inactive
Cc1ccc(S(=O)(=O)N2CCN(Cc3ccsc3)CC2)cc1	none
Cc1cc(C)c2nc(N3C(=O)C(O)=C(C(=O)c4ccco4)C3c3ccc(O)cc3)sc2c1 (stereo not drawn)	GalR3 antag 45 | GalR3 antag conf inactive | CNG parental inactive
COC(=O)c1ccc(NC(=O)C(=O)c2cccn2C)cc1	none (no result: GalR3 antag) | GalR3 antag conf inactive | CNG parental inactive
COc1ccc(NC(=O)CC2SC(=O)NC2=O)cc1 (stereo not drawn)	none
COc1ccc(Cl)cc1NC(=O)C(C)OC(=O)c1ccc(NS(=O)(=O)c2ccc3[nH]c(=O)[nH]c3c2)cc1 (stereo not drawn)	none
Cc1ccc2c(c1)N(C)/C(=C/c1cccc[n+]1CCO)S2	none
COc1cc(CCC(=O)OCC(=O)Nc2ccc(C(N)=O)cc2)cc(OC)c1OC	none (no result: GalR3 antag) | GalR3 antag conf inactive | CNG parental inactive
CCC(=O)Nc1nc(CC(=O)Nc2ccccc2OC)cs1	none
CCOC(=O)c1c(NC(=S)Nc2ccccc2)sc(C)c1C	none
COc1ccccc1C(=O)Nc1nc2cc3c(cc2s1)OCCO3	none (no result: NCOA2 inhibitor, GalR3 antag, COUP-TFII inh)
COc1ccc(N(C)C(=O)c2cc3c(s2)-c2ccc(Cl)cc2S(=O)(=O)C3)c(OC)c1	none
O=C(COC(=O)c1ccc2c(c1)OCO2)NCc1ccc2c(c1)OCO2	none
O=C(NC1CCCC1)c1cc(COc2ccc3ncccc3c2)on1	none (no result: NCOA2 inhibitor, GalR3 antag, COUP-TFII inh)
Cc1ccc2nc(N3C(=O)C(O)=C(C(=O)c4ccco4)C3c3ccc(O)cc3)sc2c1 (stereo not drawn)	none
Cc1cc(C)nc(N2C(=O)CC(C(=O)O)NC2=NCCc2c[nH]c3ccccc23)n1 (stereo not drawn)	GalR3 antag 14 | GalR3 antag conf inactive | CNG parental inactive
C[C@@H]1CN([C@H](C)CO)C(=O)CCCn2nncc2CO[C@H]1CN(C)Cc1ccc(O)cc1	none
Cc1cc(C)c2nc(N3C(=O)C(O)=C(C(=O)c4ccco4)C3c3cccc(O)c3)sc2c1 (stereo not drawn)	GalR3 antag 14 | GalR3 antag conf inactive | CNG parental inactive
Cc1cc(-c2ccc(Cl)s2)n[nH]1	none
COC(=O)[C@@H]1C[C@@]2(O)[C@H](O)[C@H](O)[C@H](O)C[C@H]2N1Cc1ccccc1OS(=O)(=O)c1ccc(C)cc1	none
CCc1ccc(-n2cc(-c3ccc(F)cc3)[n+]3c2SCCC3)cc1	none
C/C(=C\c1ccc(N)cc1)c1nc2ccccc2[nH]1	none
C/C(O)=c1/c(=O)nc2cccc3c2=c1c1ccccc1c3=O	GalR3 antag 19 | GalR3 antag conf 14 | CNG parental inactive
COc1ccc(C(=O)N/N=C/c2cc3ccccc3[nH]c2=O)cc1	none (no result: GalR3 antag) | GalR3 antag conf 60 | CNG parental inactive
S=C1NNC2(NN1)C1CC3CC(C1)CC2C3	GalR3 antag 15.0 | GalR3 antag conf inactive | CNG parental inactive
O=C(COC(=O)c1nsc(Cl)c1Cl)NC1CCCCC1	none
Cc1ccc(NC(=O)c2cccc(NC3=NC4CS(=O)(=O)CC4S3)c2)cc1C (stereo not drawn)	none (no result: GalR3 antag)
Cc1ccc2c(c1)C1C3CCC(C3)C1S(=O)N2 (stereo not drawn)	GalR3 antag 18 | GalR3 antag conf inactive | CNG parental inactive
COc1ccccc1NC(=O)Cc1nc(CCl)cs1	GalR3 antag 14 | GalR3 antag conf inactive | CNG parental inactive
CC(=O)NCCNC(=O)C1(C)Cc2c(-c3cccc(NC(C)=O)c3)ccnc2O1 (stereo not drawn)	none
CC(C)C(NC(=O)c1c(F)cccc1F)C(=O)N1CCN(c2ccccc2F)CC1 (stereo not drawn)	none
O=C(NCc1cccc(C(F)(F)F)c1)c1csc([C@@H]2C[C@H](O)[C@@H](CO)O2)n1	none
Cc1ccccc1NC(=O)CN(C)S(=O)(=O)c1ccc(-c2ccc(=O)[nH]n2)s1	none
CC(O)(c1ccc(F)c(F)c1)c1nc(-c2csc3ccccc23)cs1 (stereo not drawn)	none
Cc1ccc(S(=O)(=O)N2CCOCC2)cc1C(=O)NCCCN1CCCC1=O	none
COCCN1Cc2cccc(C(=O)Nc3cc(OC)ccc3OC)c2C1=O	GalR3 antag 45 | GalR3 antag conf 52 | CNG parental inactive
COc1cc(NC(=O)COC(=O)CCc2cc(OC)c(OC)c(OC)c2)cc(OC)c1	none
Cc1cc(OCC(=O)Nc2cccc(S(=O)(=O)N3CCCCC3)c2)ccc1Cl	none

Compound activity from PubChem BioAssay.
